This passage reports composite z-score and z-score results from PubChem BioAssay.

Activity calls are given as the source filed them. Unless noted, the rule behind the calls is not given here.

The test system of experiment [1] is Wnt5a (protein binding on small-molecule microarray). Description: small molecules binding Wnt5a protein – biophysical, small-molecule microarray, 635/667 nm fluorescence, primary screen (AID 1142).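 Note: fluorescence read at 667 nm with signal to noise per printed feature.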 The following applies: 635 nm fluorescence, higher = more signal.
Experiment [2] is described as follows: ATP-based viability of Huh7 replicon cells – cell-based, CellTiter-Glo luminescence, basal, 48 h, cytotoxicity control for HCV replication inhibitor project, primary screen (AID 1143).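 Note: Huh7 hepatoma cells carrying a hepatitis C replication reporter with no stimulus; test concentration not given here.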 The following applies: higher = more signal, called active from +8 up or from −8 down. (In general: In antiviral work, replicon cells carry a viral genome segment that copies itself.)

Experiment [3] can be described thus: Pseudomonas biofilm growth suppression – PAO1 strain, BacTiter-Glo luminescence, LB-PBS, primary screen (AID 1144). The note with it: P. aeruginosa PAO1 biofilm, 12 h, higher = more signal.
A short description of experiment [4]: basal CRE-LacZ reporter activity in PC12 – cell-based, unstimulated, primary screen (AID 1145). The note with it: no forskolin, luminescence, 4.5 h, higher = more signal, called active from +8 up or from −8 down.
The nature of experiment [5]: forskolin-driven CRE-LacZ activity in PC12 – cell-based, CRE-LacZ reporter, forskolin-stimulated, primary screen (AID 1146).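 Note: PC12 cells with 6xCRE LacZ reporter stimulated by forskolin 10 µM; beta-galactosidase reporter signal reflecting CREB driven transcription.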 The note with it: luminescence, 4.5 h, higher = more signal, called active from +8 up or from −8 down.
In experiment [6] the target is Streptavidin (Streptomyces avidinii) (UniProt P22629). Description: compounds binding control protein streptavidin – biophysical, small-molecule microarray, 635/667 nm fluorescence, artefact control for SMM compound annotation, primary screen (AID 1147).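 Note: signal reflects streptavidin binding to arrayed compounds as a control protein.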 The following applies: higher = more signal.
Experiment [7] can be described thus: probe aInhba binding on compound microarray – biochemical, small-molecule microarray, 635/667 nm fluorescence, primary screen (AID 1148).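 Note: score merges 667nm spot fluorescence with signal-to-noise for antibody binding to printed compounds.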 The following applies: higher = more signal.
The target of experiment [8] is Torsin-1A (Homo sapiens) (UniProt O14656). Description: TOR1A wild-type binding on microarray – cell lysate, small-molecule microarray, lysate, 635/667 nm, primary screen (AID 1149). The note with it: COS7 hTOR1A-WT lysate, 635 nm fluorescence, higher = more signal.
Experiment [9] has the same target. Description: torsin A mutant lysate binding on microarrays – cell lysate, small-molecule microarray, COS7 lysate, 635/667 nm fluorescence, primary screen (AID 1150).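 Note: score pools 667 nm emission and signal to noise measuring lysate protein binding.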 The following applies: COS7 hTOR1A mutant lysate, 635 nm fluorescence, higher = more signal.
The test system of experiment [10] is Sonic hedgehog protein (Shh). Description: Sonic hedgehog microarray binding compounds – biochemical, small-molecule microarray, 635/667 nm fluorescence, primary screen (AID 1151).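 Note: Shh protein binding to compounds spotted on small-molecule microarray slides; score combines spot fluorescence intensity with signal-to-noise across triplicate slides.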 The following applies: 635 nm fluorescence, higher = more signal.
The nature of experiment [11]: optical density shifts of acrAB sulA E. coli – strain DRC41, OD650, 48 h, E. coli filamentation inducer project, primary screen (AID 1152).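 Note: E. coli MC1000 strain DRC41 lacking acrAB efflux pump and sulA.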 The note with it: higher = more signal, called active from +8 up or from −8 down.
A short description of experiment [12]: probe aLefty1 binding on compound microarray – biochemical, small-molecule microarray, 635/667 nm fluorescence, primary screen (AID 1153).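 Note: score merges spot fluorescence with signal-to-noise ratio from the scanned slide images.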 The following applies: higher = more signal.
The nature of experiment [13]: plasmodial surface anion channel blockers, osmotic lysis – cell-based, P. falciparum Indochina, OD700, 1 h, primary screen (AID 1154). The following applies: P. falciparum Indochina infected RBC osmotic lysis, higher = more signal, called active from +8 up or from −8 down.
The nature of experiment [14]: plasmodial surface anion channel blockers, osmotic lysis – cell-based, P. falciparum Indochina, OD700, 2 h, primary screen (AID 1155).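 Note: lysis reports solute entry through the parasite surface anion channel PSAC.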 The following applies: P. falciparum Indochina infected erythrocytes, higher = more signal, called active from +8 up or from −8 down.
Experiment [15] can be described thus: changes in parasitized red cell lysis, either direction – P. falciparum Indochina, OD700, 3 h, PSAC antagonist project, primary screen (AID 1156). The following applies: P. falciparum-infected erythrocytes, osmotic lysis, higher = more signal, called active from +8 up or from −8 down.
Experiment [16] is described as follows: plasmodial surface anion channel blockers, osmotic lysis – cell-based, P. falciparum Indochina, OD700, 18 h, primary screen (AID 1157). The note with it: P. falciparum Indochina infected erythrocytes, osmotic lysis OD700, 18 h; higher = more signal, called active from +8 up or from −8 down.
Experiment [17] is described as follows: S6 kinase pathway phospho-S6 level changes – cell-based, A549, cytoblot, luminescence, serum-stimulated, primary screen (AID 1158).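 Note: serum-stimulated A549 lung adenocarcinoma cells; signal is phosphorylated S6 detected by cytoblot immunostaining with HRP secondary.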 The following applies: 5 h, higher = more signal.
Experiment [18] deals with NADPH oxidase 2 (Homo sapiens) (UniProt P04839). Description: compounds shifting NOX2 Amplex Red fluorescence – cell-based, HEK293-NOX2, PMA-stimulated, NOX inhibitor project, primary screen (AID 1159). Note: test concentration not given here. The following applies: 45 min, higher = more signal, called active from +8 up or from −8 down.
Experiment [19] addresses NADPH oxidase 4 (Homo sapiens) (UniProt Q9NPH5). Description: compounds shifting NOX4 Amplex Red fluorescence – cell-based, HEK293-NOX4, tetracycline-induced, NOX inhibitor project, primary screen (AID 1160). The note with it: HEK293-NOX4, Amplex Red H2O2 fluorescence, 45 min; higher = more signal, called active from +8 up or from −8 down.
For experiment [20], the target named is NADPH oxidase 5 (Homo sapiens) (UniProt Q96PH1). Description: compounds shifting NOX5 Amplex Red fluorescence – cell-based, HEK293-NOX5, NOX inhibitor project, primary screen (AID 1161). The note with it: HEK293-NOX5, ionomycin, 45 min, higher = more signal.
NADPH oxidase 5 (Homo sapiens), sequence (Q96PH1 whole entry, looked up): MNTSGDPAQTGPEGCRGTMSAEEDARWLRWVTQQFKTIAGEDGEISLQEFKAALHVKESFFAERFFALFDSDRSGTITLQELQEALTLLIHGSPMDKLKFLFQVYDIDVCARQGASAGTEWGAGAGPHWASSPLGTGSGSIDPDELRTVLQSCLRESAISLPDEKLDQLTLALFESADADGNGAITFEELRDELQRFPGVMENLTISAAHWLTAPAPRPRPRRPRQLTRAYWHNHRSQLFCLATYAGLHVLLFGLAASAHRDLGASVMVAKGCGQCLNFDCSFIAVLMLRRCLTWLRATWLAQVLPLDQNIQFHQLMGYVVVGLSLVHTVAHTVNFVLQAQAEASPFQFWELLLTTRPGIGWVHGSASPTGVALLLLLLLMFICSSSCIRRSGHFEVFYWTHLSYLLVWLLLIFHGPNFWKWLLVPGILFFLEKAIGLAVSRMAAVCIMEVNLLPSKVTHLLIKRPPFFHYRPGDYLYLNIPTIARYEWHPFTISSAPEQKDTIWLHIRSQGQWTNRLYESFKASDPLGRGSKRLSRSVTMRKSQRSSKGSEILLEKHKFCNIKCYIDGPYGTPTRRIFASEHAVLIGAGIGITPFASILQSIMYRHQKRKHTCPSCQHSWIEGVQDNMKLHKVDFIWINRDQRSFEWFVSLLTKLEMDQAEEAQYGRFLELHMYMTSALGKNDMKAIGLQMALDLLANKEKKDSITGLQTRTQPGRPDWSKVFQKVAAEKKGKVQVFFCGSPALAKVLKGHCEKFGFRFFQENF

Streptavidin (Streptomyces avidinii), sequence (P22629 whole entry, looked up): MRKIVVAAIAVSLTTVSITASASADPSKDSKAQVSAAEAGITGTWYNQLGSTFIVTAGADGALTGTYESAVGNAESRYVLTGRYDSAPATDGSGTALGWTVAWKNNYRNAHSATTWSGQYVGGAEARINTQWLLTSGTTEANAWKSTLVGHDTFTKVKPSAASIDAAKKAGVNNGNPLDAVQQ
Torsin-1A (Homo sapiens), sequence (O14656 whole entry, looked up): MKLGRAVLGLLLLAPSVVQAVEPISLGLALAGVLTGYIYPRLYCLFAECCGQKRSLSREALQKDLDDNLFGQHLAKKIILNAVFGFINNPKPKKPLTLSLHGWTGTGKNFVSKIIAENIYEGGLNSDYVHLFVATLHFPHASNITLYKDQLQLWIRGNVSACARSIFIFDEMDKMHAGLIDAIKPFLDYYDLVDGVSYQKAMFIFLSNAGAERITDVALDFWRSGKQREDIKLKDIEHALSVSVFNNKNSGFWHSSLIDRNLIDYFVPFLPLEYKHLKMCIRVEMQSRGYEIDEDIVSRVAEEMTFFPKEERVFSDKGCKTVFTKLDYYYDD
NADPH oxidase 4 (Homo sapiens), sequence (Q9NPH5 whole entry, looked up): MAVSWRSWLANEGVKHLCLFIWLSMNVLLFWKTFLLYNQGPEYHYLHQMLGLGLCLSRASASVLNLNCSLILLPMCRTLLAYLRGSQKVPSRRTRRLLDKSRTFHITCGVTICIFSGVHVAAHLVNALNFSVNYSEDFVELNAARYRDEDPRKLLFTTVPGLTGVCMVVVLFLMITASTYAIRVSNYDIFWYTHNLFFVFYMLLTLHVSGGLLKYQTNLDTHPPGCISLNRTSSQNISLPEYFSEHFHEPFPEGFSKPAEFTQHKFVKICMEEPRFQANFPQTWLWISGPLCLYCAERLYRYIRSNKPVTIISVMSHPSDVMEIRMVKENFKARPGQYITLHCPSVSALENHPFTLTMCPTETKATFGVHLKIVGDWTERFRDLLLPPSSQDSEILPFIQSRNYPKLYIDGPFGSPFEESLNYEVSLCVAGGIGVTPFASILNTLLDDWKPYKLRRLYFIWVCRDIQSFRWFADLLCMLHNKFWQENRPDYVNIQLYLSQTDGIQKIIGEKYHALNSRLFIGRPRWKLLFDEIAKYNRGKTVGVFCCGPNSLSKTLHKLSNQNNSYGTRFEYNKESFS
NADPH oxidase 2 (Homo sapiens), sequence (P04839 whole entry, looked up): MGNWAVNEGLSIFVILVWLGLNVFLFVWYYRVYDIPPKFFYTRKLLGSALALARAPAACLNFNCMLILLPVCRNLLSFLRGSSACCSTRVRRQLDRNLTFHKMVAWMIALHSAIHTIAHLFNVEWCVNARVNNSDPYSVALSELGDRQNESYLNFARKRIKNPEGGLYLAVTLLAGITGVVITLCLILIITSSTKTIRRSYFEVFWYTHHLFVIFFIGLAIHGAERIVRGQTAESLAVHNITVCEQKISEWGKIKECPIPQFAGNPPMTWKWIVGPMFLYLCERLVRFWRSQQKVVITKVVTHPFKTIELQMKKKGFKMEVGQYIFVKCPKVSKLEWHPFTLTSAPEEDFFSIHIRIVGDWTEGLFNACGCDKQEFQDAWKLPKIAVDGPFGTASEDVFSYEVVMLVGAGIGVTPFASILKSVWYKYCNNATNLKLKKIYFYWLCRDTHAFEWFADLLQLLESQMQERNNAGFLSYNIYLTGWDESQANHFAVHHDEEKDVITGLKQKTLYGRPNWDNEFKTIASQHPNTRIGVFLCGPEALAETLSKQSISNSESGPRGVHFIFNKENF

Turning to `CC(C)[Si]1(C(C)C)O[C@@H](c2ccccc2)c2cc(-c3ccc(-c4ccc(Cl)c(Cl)c4)o3)nc(-c3ccccc3)c21`, the composite z-score in experiment [1] is -0.0503; in experiment [6], 0.105; in [7], -0.0044; with Torsin-1A (Homo sapiens) [8], -0.118; with Torsin-1A (Homo sapiens) [9] it was 0.261; in experiment [10], 0.15. In experiment [12], the composite z-score was -0.0611. Besides, the z-score is -0.62 (inactive) in [2]; 0.115 (inactive) in [3]; -1.12 (inactive) in experiment [4]; 2.02 (inactive) in experiment [5]; -1.12 (inactive) in experiment [11]; 0.704 (inactive) in experiment [13]. Also, the z-score in experiment [14] is 0.0805 (inactive); in experiment [15], -0.449 (inactive); in [16], 0.656 (inactive); in [17], -0.121; in experiment [18], -0.364 (inactive); in experiment [19] it was 1.36 (inactive). For the same compound, the z-score in experiment [20] came to 1.26.

On to `CCCCN1CC=CC23O[C@@H]4C=CCCOC(=O)C4[C@H]2C(=O)N(CCCCCCO)[C@@H]3C1=O` (stereo not given in full), for which the composite z-score was -0.767 in experiment [1]; -0.564 in [6]; -0.208 in experiment [7]; -1.22 with Torsin-1A (Homo sapiens) [8]; -1.23 with Torsin-1A (Homo sapiens) [9]; 1.65 in experiment [10]. Besides, the composite z-score in [12] was -0.147. For the same compound, the z-score is 0.311 (inactive) in experiment [2]; 0.844 (inactive) in experiment [3]; 0.333 (inactive) in [4]; -0.199 (inactive) in experiment [5]; -0.288 (inactive) in [11]; 0.371 (inactive) in [13]. Also, the z-score in [14] was 0.491 (inactive); in experiment [15], 0.711 (inactive); in experiment [16] it was 0.258 (inactive); in [17], -0.493; in experiment [18] it was 1.24 (inactive); in [19] it was -0.13 (inactive). Moreover, the z-score in [20] came to 1.85.

As for `COc1cc(COC(C)=O)ccc1OC(C)=O`, the composite z-score in experiment [1] was 1.27; in [6] it was -0.114; in experiment [7], 0.257; in the experiment with Torsin-1A (Homo sapiens) [8], 0.343; with Torsin-1A (Homo sapiens) [9], 0.141; in experiment [10], 0.857. The compound further gave a composite z-score in experiment [12] of 0.383. For the same compound, the z-score in experiment [2] is -1.68 (inactive); in [3], -1.48 (inactive); in experiment [4] it was 1.42 (inactive); in experiment [5] it was 68.7 (active); in [11], 3.19 (inactive); in experiment [13], -1.49 (inactive). Further, the z-score in experiment [14] is -0.983 (inactive); in experiment [15], -1.76 (inactive); in experiment [16] it was -2.3 (inactive); in experiment [17], 1.29; in [18] it was -4.55 (inactive); in experiment [19], -0.433 (inactive). For the same compound, in experiment [20], the z-score was -0.154.

`Cc1ccc([C@@H]2C[C@@H](Sc3ccccc3)[C@H](C(=O)O)CN2S(=O)(=O)c2ccc(C)cc2)cc1`: the composite z-score in [1] is 0.387; in experiment [6], 1.39; in experiment [7], 0.122; with Torsin-1A (Homo sapiens) [8] it was 0.877; in the experiment with Torsin-1A (Homo sapiens) [9], 0.244; in experiment [10], -0.053. The compound further registered a composite z-score in experiment [12] of 0.481. In addition, the z-score was -0.758 (inactive) in experiment [2]; -0.606 (inactive) in experiment [3]; -0.676 (inactive) in experiment [4]; 0.762 (inactive) in experiment [5]; -1.07 (inactive) in [11]; 1.87 (inactive) in experiment [13]. Besides, the z-score in [14] was 0.835 (inactive); in experiment [15], -1.16 (inactive); in experiment [16], 0.759 (inactive); in experiment [17] it was -0.512; in [18] it was 2.06 (inactive); in experiment [19], -1.97 (inactive). In experiment [20], the z-score was -0.41.

With `CCCC[C@H]1OB(O)C[C@H]2C1=C(COC)Cn1c(=O)n(-c3ccccc3)c(=O)n12`, the composite z-score in [1] was 0.0162; in experiment [6], -0.333; in [7], -0.182; with Torsin-1A (Homo sapiens) [8], 0.0681; with Torsin-1A (Homo sapiens) [9] it was 0.0861; in experiment [10] it was 0.948. Moreover, the composite z-score in experiment [12] is -0.101. The z-score is 0.0344 (inactive) in experiment [2]; -0.549 (inactive) in experiment [3]; -0.327 (inactive) in [4]; 0.124 (inactive) in experiment [5]; 0.929 (inactive) in experiment [11]; 0.43 (inactive) in experiment [13]. In addition, the z-score was 0.0541 (inactive) in experiment [14]; 0.11 (inactive) in [15]; 0.0357 (inactive) in [16]; 0.385 in experiment [17]; 0.175 (inactive) in [18]; 0.317 (inactive) in experiment [19]. Also, the z-score in experiment [20] worked out at 0.476.
